HPGD inh: qHTS Assay for Inhibitors of HPGD (15-Hydroxyprostaglandin Dehydrogenase); 15-hydroxyprostaglandin dehydrogenase [NAD(+)] (Homo sapiens), P15428; purified HPGD, NADH fluorescence kinetic, PGE2 substrate; Potency, µM, hits mostly inhibitors; 150,000 compounds, 4.3% hits; AID 894, 2007
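NADH formation kinetics: reaction with 30 uM PGE2 and 1 mM NAD+ (final), 20 nM enzyme, Tris-HCl pH 8 with Tween 20, after 15 min compound preincubation at room temperature. Fluorescence change, last versus first of five reads.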
PNC assembly inh: High Content Assay for Compounds that inhibit the Assembly of the Perinucleolar Compartment. PC3M PTB-GFP, PNC prevalence imaging, 16 h; hits give low values. activity change (PNC), negative = inhibition, % at 10 µM. 140,000 compounds, 3.1% hits. AID 2417, 2010;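 active = readout at or below -70, meaning at least 70% loss of cells showing the perinucleolar compartment, a nuclear body marking cancer cells; inconclusive = readout between -30 and a set limit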
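PC3M cells stably expressing PTB-GFP, 750–1000 cells/well, treated 16 h at 37 °C with compound (23 nl of library stock), in duplicate. After paraformaldehyde fixation and Hoechst stain, imaged at 20x; PNC prevalence scored by image analysis.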
12-hLO inh: qHTS Assay for Inhibitors of 12-hLO (12-human lipoxygenase); purified 12-hLO, xylenol orange hydroperoxide absorbance; Potency, µM (top dose mostly 57.1 µM), most hits filed as inhibitors; 150,000 compounds, 0.12% hits; active = well fitted inhibition curve with a large enough effect; inconclusive = small, poorly fitted or top-dose-only effect; note: nearly all actives have a fitted effect of over 55% in size
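Purified human 12hLO (150 nM final) was preincubated with compounds for 15 min at room temperature in 25 mM Hepes pH 7.0, 0.01% Triton X-100, then reacted with 40 uM arachidonic acid for 30 min. Hydroperoxide was detected with ferrous iron/xylenol orange.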
LMNA splice mod: qHTS Assay for Modulators of Lamin A Splicing | HeLa LMNA splicing GFP/RFP minigene ratio, 48 h | Potency, µM (doses to about 46.1 µM), most hits filed as inhibitors | 200,000 compounds, 0.01% hits | AID 1487, 2009; active = well fitted inhibition curve with a large enough effect in the signal ratio, with a control signal flat, not every such curve was filed as active; inconclusive = small, poorly fitted or top-dose-only effect, or effect the other way, or a change in a side signal; the % refers to the signal ratio
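S3 HeLa stable clones carrying a lamin A-EGFP splicing minigene plus DsRed2 were seeded at 600 cells/well in Opti-MEM with 2% FBS, pin-dosed and incubated 48 h at 37°C. Acumen cytometry (488 nm) gave the GFP/RFP total-intensity ratio.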
ALDH1A1 inh: qHTS Assay for Inhibitors of Aldehyde Dehydrogenase 1 (ALDH1A1); Purified ALDH1A1, NADH fluorescence, propionaldehyde substrate; Potency, µM (highest dose often 75.3 µM), usual class: inhibitors; 220,000 compounds, 7.3% hits
Target sequence (P00352 whole entry, looked up): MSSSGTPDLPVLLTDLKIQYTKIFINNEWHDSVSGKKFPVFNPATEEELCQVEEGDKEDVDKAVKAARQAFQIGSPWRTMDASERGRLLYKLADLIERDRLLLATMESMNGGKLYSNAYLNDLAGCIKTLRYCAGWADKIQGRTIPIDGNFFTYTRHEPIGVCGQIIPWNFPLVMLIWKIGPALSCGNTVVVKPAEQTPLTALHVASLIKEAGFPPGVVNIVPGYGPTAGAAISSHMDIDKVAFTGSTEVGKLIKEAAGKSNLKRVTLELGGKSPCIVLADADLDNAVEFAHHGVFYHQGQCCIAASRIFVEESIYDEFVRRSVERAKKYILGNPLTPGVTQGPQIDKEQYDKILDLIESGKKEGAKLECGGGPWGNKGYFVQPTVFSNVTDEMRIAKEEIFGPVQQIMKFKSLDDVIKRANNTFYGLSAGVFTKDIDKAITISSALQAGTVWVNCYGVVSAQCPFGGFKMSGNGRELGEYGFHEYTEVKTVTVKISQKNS
A number is an active result; - = inactive; ? = inconclusive; . = no result given; [ ] = remark or other dose. Rows were chosen to be rich in hits. Some 10% of all compounds tested hit in one or more screens of this group. Unless noted, calls come from the whole dose curve; as a rule, active = well fitted inhibition curve with a large enough effect (not every such curve was filed as active); inconclusive = small, poorly fitted or top-dose-only effect, or another doubt; inactive = no such curve, though single readings can be large or run the other way.

SMILES	HPGD inh	PNC assembly inh	12-hLO inh	LMNA splice mod	ALDH1A1 inh
COCCn1c(-c2ccc(-c3ccc([N+](=O)[O-])cc3Br)o2)nc2c1c(=O)[nH]c(=O)n2CC(C)C	.	.	.	-	16µM
O=C1NC(=O)[C@@]2(CCOc3ccc(F)cc32)N1	-	.	-[0.00818 µM]	.	-
O=C(NCCN1C(=O)C2C3C=CC(C3)C2C1=O)Nc1ccccc1 (stereo unspecified)	-	-	-	-	13µM
Cc1nn(Cc2cccc(C(=O)N3CCCC(C)C3)c2)c(C)c1[N+](=O)[O-] (stereo unspecified)	14µM	?	-	?	?
Nc1ccccc1SC1CC(=O)N(c2ccc(Cl)c(Cl)c2)C1=O (stereo unspecified)	.	.	.	.	-
C=CC(C1=CC(=O)C(OC)=CC1=O)c1ccc(OC)cc1 (stereo unspecified)	?	.	?	-	?
Cc1cc(C)c(S(=O)(=O)NCC(c2ccco2)N2CCOCC2)c(C)c1 (stereo unspecified)	.	.	.	-	.
CC(C)(C)NC(=O)Cn1c(SCC(N)=O)nc2ccccc21	-	-	-	-	-
CC1(C)CC(=O)C(C=Nc2ccc(C(=O)c3ccccc3)cc2N=CC2=C(O)CC(C)(C)CC2=O)=C(O)C1	.	.	.	?	10µM
COc1cc(SC#N)ccc1N=Cc1c(C)[nH]n(-c2ccc(C)cc2C)c1=O	8.9µM	-	-	-	0.71µM
COc1ccc(OC)c(NC(=O)CN2C(=O)c3ccccc3S2(=O)=O)c1	-	-	-	-	-
Cn1c(SCC(=O)NCc2cccs2)nnc1-c1ccc(S(=O)(=O)N2CCCC2)cc1	-	-	-	-	-
CC(OC(=O)c1cc2sccc2n1C)C(=O)NCc1cccs1 (stereo unspecified)	?	-81	-	?	-
COc1ccc(CS(=O)(=O)/C(Cl)=C(/Cl)C(=O)Nc2ccc(OC)nc2)cc1	-	-	-	?	1.6µM
NS(=O)(=O)c1ccc(CCNc2ncnc3c2cnn3-c2cccc(Cl)c2)cc1	.	.	.	-	.
COc1ccc(N2CCN(C(C)C(=O)Nc3nnc(C)s3)CC2)cc1 (stereo unspecified)	.	.	.	-	-
C/C=C/OC(=O)NC(c1ccccc1)[C@]1(C(C)=O)CCOC1=O (stereo partly specified)	.	.	.	.	-[13.5 µM]
CS(=O)(=O)N1CCC2(CC1)CN(C(=O)Nc1cccc(C#N)c1)C2	?	.	-	.	-
COc1ccccc1CNC(=O)c1cnc(N2CCCC2)nc1C	.	.	.	-	.
Cc1ccccc1NC(=O)c1ccc(F)c(S(=O)(=O)N2CCN(c3ccccc3F)CC2)c1	.	.	.	-	.
Cc1nnc(SCC(=O)Nc2ccc(S(=O)(=O)N3CCCC3)cc2)n1N	-	-	-	-	?
CCCC/C(O)=C1\C(=O)CC(C)(C)CC1=Nc1ccccc1OC	-	-	-	?	-
Cc1cc2ccccc2n1CCNC(=O)c1ccc(S(=O)(=O)N2CCOCC2)cc1	-	?	-	-	10µM
CC(C)OC(=O)c1c(NC(=O)CCC(=O)O)sc2c1CCCCC2	-	-	-	?	-
COc1ccc(C(C)=O)cc1COC(=O)c1ccc2c(c1)OCO2	-	-	-	-	10µM
SMILES	HPGD inh	PNC assembly inh	12-hLO inh	LMNA splice mod	ALDH1A1 inh
CC(C)c1ccc(N(C(=O)c2csnn2)C(C(=O)NC(C)(C)C)c2ccncc2)cc1 (stereo unspecified)	-	-	-	-	2.24µM
Cc1sc(NC(=O)CCl)c(C(=O)c2ccccc2)c1C	28µM	-	-	?	0.71µM
Cc1ccc(NC(=O)c2oc3ccc(S(=O)(=O)N4CCC5(CC4)OCCO5)cc3c2C)c(C)c1	.	.	.	-	.
CCN(CC)C(=O)C1CCCN(Cc2ccccc2F)C1 (stereo unspecified)	-	-	-	-	-
CCOC(=O)Cn1c(=O)oc2cc(S(=O)(=O)Nc3ccc(N(CC)CC)cc3C)ccc21	28µM	-	-	-	?
COc1ccc2c(C)cc(SCC(=O)N3CCOCC3)nc2c1	-	-	-	-	22µM
CCN1c2ccccc2NC2C1C(C(C)=O)C(=O)N2c1ccc(Cl)cc1 (stereo unspecified)	-	-	?	?	14µM
CCOc1ccc(CNC(=O)CCCn2c(=O)c3cccn3c3ccc(F)cc32)cc1	.	.	.	-	.
CCNC(=S)Nc1ccc(N2CCCCC2)cc1	.	.	.	?	25µM
c1ccc(C(c2ccccc2)N2CCN(Cc3nnnn3C3CCCC3)CC2)cc1	-	-82	-	?	11µM
O=C(CCN1CCOCC1)c1ccccc1	-	-	-	-	0.32µM
COc1ccc(-n2c(=O)c(-c3cccs3)nc3cnc(OC)nc32)cc1	.	.	.	-	-
C=CCC1C=CCC(CC=C)N1C(=O)c1ccccc1[N+](=O)[O-] (stereo unspecified)	-	-	-	?	-
COc1cc(C2C(=O)N(C3CCCCC3)CC(=O)N2Cc2ccc(C)cc2)ccc1OC(C)C (stereo unspecified)	.	.	.	-	.
Oc1ccc(Br)cc1-c1cc(-c2ccc(Cl)cc2)n[nH]1	?	?	-	?	-
N#C/C(=C\c1ccccc1)C(=O)N(c1ccccn1)C1CCCCC1	-	?	-	?	-
COc1ccc(C2NC(=O)c3sc(=S)n(-c4ccccc4)c3N2)cc1 (stereo unspecified)	-	?	-	-	-
CCOC(=O)C1CCC(CN(Cc2c(Cl)cccc2Cl)S(=O)(=O)c2ccc(F)c(C)c2)CC1 (stereo unspecified)	.	.	.	-	.
CC(C)OC(=O)c1c(NC(=O)CCn2nnc3ccccc32)sc2c1CCCC2	-	?	-	?	25µM
O=C(Nc1nc(-c2ccccn2)cs1)c1cc(Cl)ccc1[N+](=O)[O-]	.	.	.	?	10µM
CCCc1nc2ccc(NC(=O)c3ccco3)cc2c(=O)n1Cc1ccc(Cl)cc1	-	-	-	-	-
COC(=O)c1ccc(N2C(=O)CC(Sc3n[nH]c(C)n3)C2=O)cc1 (stereo unspecified)	15.8µM	-	-	-	0.562µM
CS(=O)(=O)N(CC(=O)NCCSCc1c(F)cccc1Cl)c1ccc2c(c1)OCO2	-	-	-	-	2.5µM
O=C(NNC(=O)c1ccccn1)c1cccc([N+](=O)[O-])c1	.	.	.	.	-
CS(=O)(=O)N(CC(=O)Nc1ccc(S(=O)(=O)N2CCOCC2)cc1)c1ccccc1Br	.	.	.	.	-
SMILES	HPGD inh	PNC assembly inh	12-hLO inh	LMNA splice mod	ALDH1A1 inh
CCOC(=O)c1cc2sccc2n1CC(=O)C(C)(C)C	.	.	.	.	-
O=C(CN1CCCN(S(=O)(=O)c2ccc(Br)cc2)CC1)Nc1ccc2c(c1)OCO2	-	-	-	?	11µM
CCc1nc(NCc2ccc3c(c2)OCO3)c2oc3ccccc3c2n1	-	?	-	-	13µM
CCOC(=O)C1=C(C)NC(C)=C(C(=O)OCC)C1C(=O)OCC(=O)N1CCc2ccccc21	-	-99	-	?	-
COc1cc(NC(=S)Nc2ccc(Br)cc2Cl)c(OC)cc1Cl	-	-	-	-	28.2µM
CCn1c(SCC(=O)NCc2ccccc2)nc2nc3c(cc2c1=O)CCCC3	.	.	.	-	-
O=C(Cc1ccc(-n2cccc2)cc1)NCc1cccs1	.	-106.0	-	?	-
O=C(OCCN1CCOCC1)c1ccc(OCCN2CCOCC2)cc1	-	-85	-	-	-
